Values joined by “and” are separate entries in the source; they are usually repeats but may differ in a detail not shown here. Equal values may be shown once. The campaign covered roughly 6,400 compounds. About 610 (9.5%) were called active. This is one part of a sample in which actives are shown more often than they occur. Rule as the data show it: active = activity change below about -70%; inconclusive = no clear call, values can overlap the other calls; inactive = above that. More than one record can exist for a structure, and the calls need not agree.

The test can be described thus: Toxoplasma gondii ME49Luc growth in HeLa cells, luciferase, no IFN-y, primary screen (AID 1259421). Conditions: T. gondii ME49Luc in HeLa, 72 h, stronger effect = lower value, concentration not given here.
In the case of `COc1cc(Br)c(Nc2nc(-c3c(C)nc4ncccn34)cs2)c(Br)c1`, the activity change, negative = inhibition is 13.9% (inactive). In the case of `C=CCc1cccc(/C=N/NC(=O)CN2CCN(Cc3ccccc3)CC2)c1O` it was -76.9% (active) and 6.28% (inactive). Turning to `COc1ccc(-c2cc(=O)c3c(O)c(OC)c(OC)c(OC)c3o2)cc1OC`, the activity change, negative = inhibition is -10.2% (inactive). Regarding `O=c1[nH]c2cc([N+](=O)[O-])c([N+](=O)[O-])cc2[nH]c1=O`, the activity change, negative = inhibition is 17.4% (inactive) and 5.82% (inactive) and 4.72% (inactive). On to `Cn1cc(C2=C(c3ccc(Cl)cc3Cl)C(=O)NC2=O)c2ccccc21`, for which the activity change, negative = inhibition was -12.4% (inactive) and -8.86% (inactive).

Turning to `CCC(=O)NS(=O)(=O)c1ccc(-c2c(-c3ccccc3)noc2C)cc1`, the activity change, negative = inhibition is 23.5% (inactive).

Regarding `CCN(CC)CCCCC1CCN(CC(=O)N2c3ccccc3C(=O)Nc3cccnc32)CC1`, the activity change, negative = inhibition was 11.7% (inactive) and 11.5% (inactive). In the case of `NC(=O)N/N=C/c1ccc([N+](=O)[O-])o1`, the activity change, negative = inhibition was -68.6% (inactive) and -50.1% (inactive).

Consider `COc1c(N2C[C@@H]3CCCN[C@@H]3C2)c(F)cc2c(=O)c(C(=O)O)cn(C3CC3)c12`, for which the activity change, negative = inhibition was -7.38% (inactive). Turning to `CCCCC/C=C\C/C=C\CCCCCCCC(=O)NCCCC(=O)O`, the activity change, negative = inhibition is 8.14% (inactive). Regarding `CCC[N+]12C3C[C@H](C4C(O)[C@]5(C[C@@H]41)c1ccccc1N(C)[C@@H]35)[C@H](CC)[C@H]2O` (stereo not given in full), the activity change, negative = inhibition was 10.9% (inactive). With `COc1nccc(-c2c(-c3ccc(F)cc3)ncn2C2CCC(O)CC2)n1` (stereo not given), the activity change, negative = inhibition was -77.2% (active). `O=C(Nc1cccc2c(=O)cc(-c3nn[nH]n3)oc12)c1ccc(OCCCCc2ccccc2)cc1`: the activity change, negative = inhibition is 3.35% (inactive) and 13.6% (inactive). Turning to `COc1cc2c(cc1OC)C(=O)CC2`, the activity change, negative = inhibition was 4.96% (inactive). Turning to `C=C[C@]1(C)C[C@@H](OC(=O)CSC2C[C@H]3CC[C@@H](C2)N3C)[C@]2(C)[C@H](C)CC[C@]3(CCC(=O)[C@H]32)[C@@H](C)[C@@H]1O` (stereo not given in full), the activity change, negative = inhibition is -18.6% (inactive). As for `CN(C)C1C(=O)C(C(N)=O)C(=O)C2(O)C(=O)C3C(=O)c4c(O)ccc(Cl)c4C(O)C3CC12` (stereo not given), the activity change, negative = inhibition was 321% (inactive). In the case of `C[C@H]1CCO[C@H]2Cn3cc(C(=O)NCc4ccc(F)cc4F)c(=O)c(O)c3C(=O)N21` it was 25.9% (inactive). In the case of `CN(C)C(=O)C(=O)c1cn(C)c2cc(Cl)c(C(=O)N3CCC(Cc4ccc(F)cc4)CC3)cc12` it was -34.4% (inactive); in that of `CC(O)CN(CCN(CC(C)O)CC(C)O)CC(C)O` (stereo not given), 15.4% (inactive); in that of `OC1(c2ccc(Cl)c(C(F)(F)F)c2)CCN(CCCC(c2ccc(F)cc2)c2ccc(F)cc2)CC1`, -65.8% (inactive) and -91.8% (active). As to `Cc1ccc(S(=O)(=O)c2ccc([N+](=O)[O-])o2)cc1`, the activity change, negative = inhibition is 10.8% (inactive). For `CN(C)C(=O)COC(=O)Cc1ccc(OC(=O)c2ccc(N=C(N)N)cc2)cc1`, the activity change, negative = inhibition was 0.553% (inactive). In the case of `FC(F)(F)C(F)(F)C(F)(F)C(F)(F)C(F)(F)C(F)(F)C(F)(F)C(F)(F)Br` it was 2.95% (inactive). For the compound `Cc1ccccc1N1CCN(S(=O)(=O)CC23CCC(C[C@@H]2NC(=O)[C@@H](N)CCS(C)(=O)=O)C3(C)C)CC1` (stereo not given in full), the activity change, negative = inhibition was 1.28% (inactive) and 5.87% (inactive). Under `CC(C)C[C@H](NC(=O)[C@@H](NC(=O)c1cccc(-c2ccccc2)n1)[C@@H](C)O)B(O)O` stands -75.2% (active) and -70.7% (active); under `CN1CC(=O)N/C1=N/C(=O)Nc1cccc(Cl)c1`, 32.6% (inactive) and 26.4% (inactive). In the case of `CC(C)C[C@H](NC(=O)[C@H](CCc1ccccc1)NC(=O)CN1CCOCC1)C(=O)N[C@@H](Cc1ccccc1)C(=O)N[C@@H](CC(C)C)C(=O)[C@@]1(C)CO1`, the activity change, negative = inhibition was -76.7% (active). Regarding `CC(=O)NC[C@H]1CN(c2ccc(N3CCN(C(=O)CO)CC3)c(F)c2)C(=O)O1`, the activity change, negative = inhibition is 6.07% (inactive). For the compound `CC(=O)OCC(=O)[C@@]1(OC(C)=O)[C@@H](C)CC2C3C[C@H](F)C4=CC(=O)C=C[C@]4(C)[C@@]3(F)[C@@H](O)C[C@@]21C` (stereo not given in full), the activity change, negative = inhibition is -5.04% (inactive) and -3.76% (inactive). As to `Cc1cn([C@H]2O[C@@H](CO)[C@H](O)[C@@H]2F)c(=O)[nH]c1=O`, the activity change, negative = inhibition was 14.2% (inactive). `Cc1cc(O)cc(=O)o1`: the activity change, negative = inhibition is 2.59% (inactive).

`CC(=O)OCC(=O)[C@@]12OC3(CCCC3)O[C@@H]1CC1C3CCC4=CC(=O)C=C[C@]4(C)[C@@]3(F)[C@@H](O)C[C@@]12C` (stereo not given in full): the activity change, negative = inhibition is -7.19% (inactive) and -8.15% (inactive). Regarding `Cc1ncc(NC(=O)c2ccc(CN3CCN(C)CC3)c(C(F)(F)F)c2)cc1Nc1nccc(-c2cccnc2)n1`, the activity change, negative = inhibition was -77.9% (active). As for `CS(=O)(=O)CCNCc1nc(-c2ccc3ncnc(Nc4ccc(OCc5cccc(F)c5)c(Cl)c4)c3c2)cs1`, the activity change, negative = inhibition is -30.2% (inactive) and 30.3% (inactive). Regarding `N#C/C(=C/c1ccc(O)c(O)c1)C(=O)NCCCCc1ccccc1`, the activity change, negative = inhibition was 28.9% (inactive). Consider `Cc1cc2c(OCC(CNC(C)(C)C)OC(=O)c3ccccc3)cccc2[nH]1` (stereo not given), for which the activity change, negative = inhibition is 18.3% (inactive). Consider `CS(=O)(=O)NC(=O)CCC/C=C\C[C@H]1C(=O)C[C@@H](O)[C@@H]1/C=C/[C@@H](O)COc1ccccc1`, for which the activity change, negative = inhibition was 0.217% (inactive). As to `COc1ccc([C@@H]2CC(=O)c3c(O)cc(O[C@@H]4O[C@H](CO[C@H]5O[C@@H](C)[C@H](O)[C@@H](O)[C@H]5O)[C@@H](O)[C@H](O)[C@H]4O)cc3O2)cc1O`, the activity change, negative = inhibition is 5.14% (inactive). Regarding `COc1c(-c2coc3cc4c(cc3c2=O)CC(O)C(C)(C)O4)ccc2c1C=CC(C)(C)O2` (stereo not given), the activity change, negative = inhibition is -80% (active). For `NCCCCNS(=O)(=O)c1ccc2c(Cl)cccc2c1`, the activity change, negative = inhibition is 2.08% (inactive). In the case of `CCCCn1c(=O)c2[nH]c(C34CC5CC(CC3C5)C4)nc2n(CCCO)c1=O` it was 12% (inactive) and -13.1% (inactive). Take `OCCN1CCN(CC/C=C2/c3ccccc3Sc3ccc(C(F)(F)F)cc32)CC1`: the activity change, negative = inhibition is -74.2% (active).

On to `O=C(O)c1ccc(-n2nc(-c3ccccc3O)nc2-c2ccccc2O)cc1`, for which the activity change, negative = inhibition is -30% (inactive). For the compound `COc1ccc2c(c1)c(C1=C(c3c[nH]c4ccccc34)C(=O)NC1=O)cn2CCCN(C)C`, the activity change, negative = inhibition was -36.9% (inactive). As to `CCC1(C)OC(=O)N(C)C1=O` (stereo not given), the activity change, negative = inhibition was -5.39% (inactive).

Values taken from PubChem BioAssay AID1259421 (Broad Institute, 2018).
